Screens: PubChem, several laboratories
PHOSPHO1 inh = blocks human PHOSPHO1 phosphatase activity | inhibition, % at 13.3 µM | Q8TCT1 | recombinant PHOSPHO1, absorbance phosphatase assay | AID 1565 | actives 1.1% (n = 290,000); in the data active = inhibition above about 60%
Target sequence (Q8TCT1 whole entry, looked up): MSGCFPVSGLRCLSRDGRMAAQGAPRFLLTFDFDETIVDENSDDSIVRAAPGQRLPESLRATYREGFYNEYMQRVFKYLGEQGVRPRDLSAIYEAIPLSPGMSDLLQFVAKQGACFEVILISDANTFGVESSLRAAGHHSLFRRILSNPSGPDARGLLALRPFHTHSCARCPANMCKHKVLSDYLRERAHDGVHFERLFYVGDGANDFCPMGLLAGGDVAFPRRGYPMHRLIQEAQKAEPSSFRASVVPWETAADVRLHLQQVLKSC
ALR inh = human ALR oxidase inhibition via reduced H2O2. AID 485317. inhibition, % (no concentration beside the values). actives 3.8% (n = 290,000). purified ALR, DTT oxidation, H2O2 HRP-luminol luminescence;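 active = mean replicate inhibition above about 79%, with every replicate also reaching it, limit read from the data; inconclusive = only one of the two criteria met; inactive = mean below limit and not every replicate reaching it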
Target sequence (P55789 whole entry, looked up): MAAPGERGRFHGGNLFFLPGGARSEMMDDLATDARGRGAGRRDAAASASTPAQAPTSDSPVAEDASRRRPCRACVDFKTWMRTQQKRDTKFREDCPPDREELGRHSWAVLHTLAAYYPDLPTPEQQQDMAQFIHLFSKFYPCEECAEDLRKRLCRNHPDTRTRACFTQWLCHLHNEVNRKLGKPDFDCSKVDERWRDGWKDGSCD
PfM18AAP inh = blocks P. falciparum M18 aspartyl aminopeptidase. actives 1.2% (n = 290,000). AID 1822. inhibition, % at 7.35 µM. recombinant PfM18AAP, H-Glu-NHMec fluorogenic cleavage;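 active = inhibition above the campaign mean inhibition over all tested compounds plus 3 SD, cut at about 28% in these data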;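 note: 0% = plate median of test compound wells and 100% = 2 mM ZnCl2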
PfG6PD inh = PfG6PD (Plasmodium falciparum) enzyme inhibition; actives 0.78% (n = 350,000); inhibition, % at 20 µM; PfGluPho enzyme, NADPH resazurin-diaphorase fluorescence;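 active = inhibition reaching at least a set limit at 20 µM in the primary screen, cut at about 59% in these data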;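 note: 0% = DMSO wells with substrate and 100% = DMSO wells lacking glucose-6-phosphate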
Cardio protect = myocardial damage modulation in H9c2 cells; H9c2 cardiomyocytes, H2O2 injury protection, ATPLite, 2 h; protection from H2O2 cell death, % at 20 µM; actives 0.63% (n = 360,000);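 active = compounds giving at least 50% protection of heart cells from peroxide-induced death in the single-dose screen, raw or plate-pattern-corrected value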;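 note: 0% = DMSO wells with peroxide and 100% = DMSO wells without peroxide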
Active calls of the source: *; ? = inconclusive; nt = no result given. Most compounds without a hit are left out; they make up all but 5.6% or so of the library.

SMILES	PHOSPHO1 inh	ALR inh	PfM18AAP inh	PfG6PD inh	Cardio protect
Cc1nn(C)c(=O)n1-c1ccccc1	23	nt	1	7	8
c1ccc(-c2nc(-c3ccco3)cs2)nc1	18	98*	-15	18	19
CN(C)c1ccc(/C=N/NC(=O)c2ccccn2)cc1	16	87*	5	-9	-15
Cc1ccc(-c2nc(NC(=O)CSc3cc(C)c4ccccc4n3)ns2)cc1	60*	2	-5	1	-42
CCSc1nnc(N)s1	-36	-3	0	-8	76*
CN(C(=O)COC(=O)c1ccc(S(=O)(=O)N2CCCCCC2)cc1)c1ccccc1	nt	nt	nt	-21	-2
COc1cc(C(=O)Nc2ccc(NC(=O)C3CCCCC3)nc2)cc(OC)c1OC	6	nt	-2	-17	4
COc1ccc(-c2csc(Nc3cc(C)ccn3)n2)cc1C	-5	-1	-2	15	-8
CCOc1ccc(S(=O)(=O)NCc2ccccc2)cc1C(N)=O	-59	-4	-1	42	-15
C=CCn1c(SCc2nc3ccccc3[nH]2)nnc1-c1ccc(OC)cc1	91*	3	9	20	-2
O=C(CNC(=O)c1ccncc1)N/N=C/c1cc(Br)ccc1O	-15	27	3	-26	26
COCCn1c(CCC(=O)O)ccc1-c1cccs1	37	81*	5	-25	5
CN(C)C(=O)NC1c2ccccc2-c2ccccc21	18	-15	-2	-5	1
O=C1c2ccccc2NC(c2cccc([N+](=O)[O-])c2)N1O (stereo unspecified)	nt	20	-1	-3	25
COc1ccc(N2CCN(S(=O)(=O)c3c(C)[nH]c(C)c3C(=O)N3CCCC3)CC2)cc1	38	49	5	-18	0
CN(C)CC1C2CCC(C2)C1O (stereo unspecified)	nt	nt	nt	-10	-7
CN(C)CCCn1c2c(c(SCC(=O)Nc3cccc4ccccc34)nc1=O)CCCC2	nt	-43	nt	4	4
O=C(CSC1=NCCS1)Nc1cccc(F)c1	41	99*	-2	11	-6
CN1CCN(CCCN2c3ccccc3Sc3ccc(Cl)cc32)CC1	26	99*	23	35	-8
N#C/C(=C\c1ccc(OCCN2CCOCC2)cc1)C(=O)Nc1ccccc1	41	9	1	4	6
COC(=O)c1c(NC(=S)NNC(=O)c2ccc(Cl)s2)sc(C(=O)N(C)C)c1C	-7	?	15	-20	-1
O=C(Nc1ccc(SC(F)F)cc1)c1ccccc1F	-7	99*	-4	9	-15
COc1ccc(/C=N/NC(=O)c2nc(-c3ccccc3)n(-c3ccccc3)n2)cc1	-12	3	5	17	3
O=C(Cc1ccc([N+](=O)[O-])cc1)Oc1ccccc1	nt	nt	nt	-3	4
COc1cccc(C(=O)Nc2cc(Cl)c(O)c(Cl)c2)c1	28	89*	5	2	-4
SMILES	PHOSPHO1 inh	ALR inh	PfM18AAP inh	PfG6PD inh	Cardio protect
O=C(CSc1nc2ccccc2[nH]1)Nc1ccc2c(c1)CCC2	-2	52	3	8	-4
Cc1nc2ccc(Br)cn2c(=O)c1Cl	-4	-4	-5	-8	10
COCCNC(=O)C1CC(c2ccccc2C(F)(F)F)=NO1 (stereo unspecified)	nt	nt	nt	-5	7
O=C(CSc1ccc(-c2ccco2)nn1)Nc1ccccc1	12	98*	-1	1	-5
COC(=O)c1ccc(CSc2nc3ccccc3[nH]2)o1	19	22	6	9	5
Cc1c(N=NC2=C(O)CCCC2=O)c(=O)n(-c2ccccc2)n1C	27	-19	32*	12	-3
Cc1ccc(C(=O)NNC(=S)NC(=O)c2ccccc2)cc1	nt	29	nt	-17	12
CCc1ccc(CNc2ccc(N3CCN(C(C)=O)CC3)cc2)cc1	-25	99*	19	13	0
CCOc1ccccc1C(=O)NCC(=O)NCC(C)(C)N1CCOCC1	nt	-9	nt	-2	2
CCCCNC(=O)CS(=O)Cc1nc(-c2ccc(C)cc2)oc1C (stereo unspecified)	-4	99*	4	-4	1
O=c1[nH][nH]c(-c2ccccc2O)c1C(C[N+](=O)[O-])c1ccc(Br)cc1 (stereo unspecified)	0	88*	27	-19	14
Cc1ccccc1C(=O)NCC(=O)Nc1ccc(C)c(S(=O)(=O)N2CCCCCC2)c1	-2	-2	-14	-13	0
N#C/C(=C\c1cccnc1)C(=O)Nc1cccc2ccccc12	-26	95*	-15	13	5
CCn1c(=O)c2c3c(sc2n2c(=S)[nH]nc12)CCC3	102*	87*	-6	20	5
CCn1c2ccccc2c2cc(NC(=O)CSc3nnc(-c4cccc(F)c4)o3)ccc21	26	2	-3	-5	-28
CC(=O)Nc1ccc(SC[C@H](c2ccccc2)N2CCN(CCc3ccccc3)CCC2=O)cc1	26	98*	nt	nt	nt
CCN(CC)c1ccc(/C=C2/C(=O)c3ccc(C(=O)O)cc3C2=O)cc1	6	98*	19	-9	-14
CCOC(=O)c1c(CSc2ccccc2)oc2cc(Br)c(O)c(CN(C)C)c12	-25	82*	1	25	1
CC(CN(C)C)CN1c2ccccc2Sc2ccccc21 (stereo unspecified)	nt	99*	nt	18	22
COc1ccc(NC(C)=O)cc1S(=O)(=O)NCCc1ccccn1	nt	3	nt	2	3
CCOC(=O)C(CC)(CCC(=O)O)c1csc(Nc2ccc(C)cc2)n1 (stereo unspecified)	33	99*	-6	-14	-3
CC(=O)c1sc(NC(=O)CCc2ccccc2)nc1C	nt	nt	nt	3	2
CC(C)NC(=O)N(C)C[C@H]1Oc2ccc(NC(=O)C3CC3)cc2C(=O)N([C@H](C)CO)C[C@@H]1C	nt	-1	nt	-11	1
CCC(=O)Nc1ccc(Nc2nc(C)c([N+](=O)[O-])c(Nc3ccc(NC(=O)CC)cc3)n2)cc1	-9	-1	-1	6	70*
Cc1sc(NC(=O)CSc2nnc(C)c(=O)[nH]2)c(C#N)c1C	33	98*	26	-15	0
SMILES	PHOSPHO1 inh	ALR inh	PfM18AAP inh	PfG6PD inh	Cardio protect
C/C(=N\Nc1cccc(C(=O)O)c1)c1cc2ccccc2o1	-35	99*	14	-9	-1
O=[N+]([O-])c1ccc2c(c1)C=C1CCCCC1(N1CCCC1)O2 (stereo unspecified)	7	92*	-2	9	-6
Cc1ccc2c(c1)N(CC(=O)NC1CCCCCC1)C(=O)c1cccnc1O2	18	8	-1	7	0
COc1cccc(NC(=O)CN2CCN(c3ccc(F)cc3)CC2)c1	-2	97*	-3	6	-15
Cc1nc(C)c(-c2csc(Nc3ccc(O)cc3C)n2)s1	14	99*	-4	9	2
CC(C)(C)c1csc(NC(=O)c2ccccc2O)n1	14	81*	-9	28	-19
